What is called AC50 is the concentration at which the activity in the assay is half-maximal.

The target of the assay is human Peroxisome Proliferator-activated Receptor alpha (PPARa), PPARA (gene 5465) (UniProt Q07869). Kind of assay: ATG_hPPARa_EcoTox2: Attagene TRANS-FACTORIAL EcoTox-2 HepG2 Assay for human Peroxisome Proliferator-activated Receptor alpha (PPARa). The protocol:
ATG_EcoTox2 is a cell-based, multiplexed assay created by modifying the existing Attagene TRANS-FACTORIAL system to include a panel of nuclear receptors from some or all the following species: human (Homo sapiens), african clawed frog (Xenopus laevis), rainbow trout (Oncorhynchus mykiss), japanese medaka (Oryzias latipes), and zebrafish (Danio rerio). The ECOTOX2-FACTORIAL format uses HepG2, a human liver cell line, with measurements taken at 24 hours after chemical dosing in a 24-well plate. ATG_hPPARa_EcoTox2 is one of 29 assay components calculated in the ATG_EcoTox2 assay. It is designed to make measurements of mRNA induction, a form of inducible reporter, as detected with fluorescence intensity signals by Reverse transcription polymerase chain reaction (RT-PCR) and Capillary electrophoresis technology.The assay endpoint ATG_hPPARa_EcoTox2 was analyzed in the positive analysis fitting direction relative to DMSO as the negative control and baseline of activity. Using a type of inducible reporter, measures of mRNA for gain-of-signal activity can be used to understand the reporter gene at the transcription factor-level as they relate to the gene PPARa. Furthermore, this assay endpoint can be referred to as a primary readout, because this assay has produced multiple assay endpoints where this one serves a reporter gene function. […]

Results filed as inconclusive are left out. Activity calls are given as the source filed them. Rule for the calls: active = hit-call score of the fitted dose curve at least 0.9, where 1 is the maximum; inconclusive = response in the unintended direction; inactive = score below 0.9.

Chain of human Peroxisome Proliferator-activated Receptor alpha (PPARa), PPARA (gene 5465) (Q07869 whole entry, looked up): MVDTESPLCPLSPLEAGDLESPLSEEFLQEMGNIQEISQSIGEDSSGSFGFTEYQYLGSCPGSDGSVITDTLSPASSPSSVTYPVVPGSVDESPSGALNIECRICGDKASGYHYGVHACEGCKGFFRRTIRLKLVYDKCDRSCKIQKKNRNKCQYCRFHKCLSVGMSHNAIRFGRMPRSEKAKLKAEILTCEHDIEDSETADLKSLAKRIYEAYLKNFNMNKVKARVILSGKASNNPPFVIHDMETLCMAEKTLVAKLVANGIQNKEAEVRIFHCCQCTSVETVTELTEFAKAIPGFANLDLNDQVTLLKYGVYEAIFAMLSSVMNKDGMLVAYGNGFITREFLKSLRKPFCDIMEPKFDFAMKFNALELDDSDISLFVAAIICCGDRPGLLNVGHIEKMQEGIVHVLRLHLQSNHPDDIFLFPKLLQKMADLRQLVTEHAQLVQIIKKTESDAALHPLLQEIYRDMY

For the compound `O=C(O)C(F)(F)C(F)(F)C(F)(F)C(F)(F)C(F)(F)C(F)(F)C(F)(F)F`, the AC50 is 11.4 µM (active).
To `O=S(=O)(O)C(F)(F)C(F)(F)C(F)(F)C(F)(F)C(F)(F)C(F)(F)F` belongs 23 µM (active).
